Measurements as given in PubChem BioAssay (Tox21).
Where “and” joins values, the source holds several entries; their conditions need not be identical. Equal entries are not always repeated. Results filed as inconclusive are left out. The source holds several records for some structures; these can differ, active in one and inactive in another. Calls of active or inactive are those of the source. Unless noted, calls come from the whole dose curve.

Legend:
[1] = qHTS assay to identify small molecule antagonists of the vitamin D receptor (VDR) signaling pathway - cell viability counter screen (AID 743225; active = well fitted curve in the direction sought with a large enough effect in the repeat runs; an effect the other way counts as inactive or inconclusive; note: nearly all actives have a fitted effect of over 50% in size; note: potency is the fitted concentration of half-maximal effect; for viability change, negative = cytotoxic: % is set by controls: 0 for no effect and ±100 for the full control effect)
Method in brief: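 In this counter screen, VDR-bla HEK 293T cells receive test compound plus 3 nM final calcitriol for 16 h at 37C. Room-temperature steps of 2 h with the beta-lactamase substrate, then 30 min with CellTiter-Glo, precede the luminescence read.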

[2] = qHTS assay to identify small molecule agonists of the NFkB signaling pathway - cell viability counter screen (AID 1159515); note: nearly all actives have a fitted effect of over 55% in size; note: potency is the fitted concentration of half-maximal effect
Method in brief: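 Counter screen run alongside the NFkB-bla agonist assay: ME-180 reporter cells exposed to compounds for 5 hr, then lysed with CellTiter-Glo in the same wells. Luminescence, read after 30 min, reflects viable cells.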

[3] = qHTS assay to identify small molecule agonists of the endoplasmic reticulum stress response signaling pathway (AID 1159516; active = well fitted activation curve with a large enough effect in the signal ratio in the repeat runs, not every such curve was filed as active; the % refers to the signal ratio; note: potency is the fitted concentration of half-maximal effect; for activation: % is set by controls: 0 for no effect and ±100 for the full control effect)
Method in brief: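 For this screen, HeLa cells stably carrying beta-lactamase under the ER stress response element received test compounds, positive controls or DMSO for 5 hr at 37 C; B/G FRET substrate was then added and dual-wavelength emission recorded.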

[4] = qHTS assay to identify small molecule agonists of the endoplasmic reticulum stress response signaling pathway - cell viability counter screen (AID 1159517); note: nearly all actives have a fitted effect of over 50% in size; note: potency is the fitted concentration of half-maximal effect; for activity change, negative = cytotoxicity: series mostly up to about 61 µM; % is set by controls: 0 for no effect and ±100 for the full control effect
Method in brief: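 In parallel with the ESRE reporter read, cytotoxicity was scored by CellTiter-Glo luminescence (30 min, room temperature) on HeLa ESRE-bla cells dosed for 5 hr.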

[5] = qHTS assay to identify small molecule antagonists of the retinoid-related orphan receptor gamma (ROR-gamma) signaling pathway - cell viability counter screen (AID 1159520; active = well fitted curve in the direction sought with a large enough effect in the repeat runs; an effect the other way counts as inactive or inconclusive; note: nearly all actives have a fitted effect of over 50% in size; note: potency is the fitted concentration of half-maximal effect)
Method in brief: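 Tet-on ROR gamma CHO cells were given compounds for 2 hr, then doxycycline hyclate at 1 uM final, and incubated 16 hr at 37 C. Viability was measured as ATP content by CellTiter-Glo luminescence.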

[6] = target: Nuclear receptor ROR-gamma (Homo sapiens) (UniProt P51449); assay: qHTS assay to identify small molecule antagonists of the retinoid-related orphan receptor gamma (ROR-gamma) signaling pathway (AID 1159521; active = well fitted curve in the direction sought with a large enough effect in the repeat runs; an effect the other way counts as inactive or inconclusive; note: nearly all actives have a fitted effect of over 50% in size; note: potency is the fitted concentration of half-maximal effect)
Method in brief: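 Screening format: cell-based luciferase reporter in CHO cells with doxycycline-inducible RORγ. Compound pre-exposure lasts 2 h, doxycycline is 1 uM final, induction runs 16 h at 37 C, and ONE-Glo luminescence is read.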

[7] = qHTS assay to identify small molecule agonists of the AP-1 signaling pathway - cell viability counter screen (AID 1159525); note: nearly all actives have a fitted effect of over 55% in size; note: potency is the fitted concentration of half-maximal effect
Method in brief: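 Same-well cytotoxicity counter screen of the Tox21 10K library in ME-180 cells. The readout is ATP-dependent luminescence after 5 h compound treatment. Data are normalised to DMSO and tetra n-octyl ammonium bromide controls.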

[8] = qHTS assay to identify small molecule agonists of the AP-1 signaling pathway (AID 1159526); note: % is set by controls: 0 for no effect and ±100 for the full control effect
[9] = qHTS assay to identify small molecule agonists of the RXR signaling pathway - cell viability counter screen (AID 1159529; active = well fitted curve in the direction sought with a large enough effect in the repeat runs; an effect the other way counts as inactive or inconclusive; note: nearly all actives have a fitted effect of over 50% in size; note: potency is the fitted concentration of half-maximal effect)
Method in brief: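 Viability read-out for the RXR-alpha agonist qHTS: luminescent CellTiter-Glo signal after 30 min at RT. HEK 293T bla reporter cells, 2% charcoal-stripped FBS, 16 hr compound incubation; tetraoctyl ammonium bromide as cytotoxic control.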

[10] = target: Retinoic acid receptor RXR-alpha (Homo sapiens) (UniProt P19793); assay: qHTS assay to identify small molecule agonists of the RXR signaling pathway (AID 1159527); note: % is set by controls: 0 for no effect and ±100 for the full control effect; nearly all actives have a fitted effect of over 35% in size
Method in brief: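 Fluorescence ratio readout (460 vs 530 nm) from GeneBLAzer RXR-alpha HEK 293T cells after 16 hr compound treatment; cells seeded 5 hr beforehand in low-serum, charcoal-stripped medium.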

Chain of Retinoic acid receptor RXR-alpha (Homo sapiens) (P19793 whole entry, looked up): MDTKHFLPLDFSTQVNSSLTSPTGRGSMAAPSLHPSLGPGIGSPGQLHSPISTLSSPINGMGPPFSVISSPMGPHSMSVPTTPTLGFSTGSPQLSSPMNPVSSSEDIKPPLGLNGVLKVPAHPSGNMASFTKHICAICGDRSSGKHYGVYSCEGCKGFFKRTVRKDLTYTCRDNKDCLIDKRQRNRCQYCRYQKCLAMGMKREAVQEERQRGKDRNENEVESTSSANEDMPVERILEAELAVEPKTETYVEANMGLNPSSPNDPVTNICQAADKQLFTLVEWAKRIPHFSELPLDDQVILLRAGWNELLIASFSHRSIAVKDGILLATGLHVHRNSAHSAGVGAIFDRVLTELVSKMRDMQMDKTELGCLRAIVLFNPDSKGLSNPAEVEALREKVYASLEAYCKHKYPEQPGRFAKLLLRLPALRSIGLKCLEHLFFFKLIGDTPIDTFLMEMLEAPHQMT

CCC1(C2=NCCN2)Cc2ccccc2O1 (stereo unspecified)
inactive: Potency [1] | Potency [2] | Potency [3] | Potency [4] | Potency [5] | Potency [6] | Potency [7] | Potency [8] | Potency [9]

CCCC(C)(COC(N)=O)COC(=O)NC(C)C (stereo unspecified)
inactive: Potency [1] | Potency [2] | Potency [3] | Potency [4] | Potency [5] | Potency [6] | Potency [7] | Potency [8] | Potency [10] | Potency [9]

CCc1cnc(C2=NC(C)(C(C)C)C(=O)N2)c(C(=O)O)c1 (stereo unspecified)
inactive: Potency [1] | Potency [2] | Potency [3] | Potency [4] | Potency [5] | Potency [6] | Potency [7] | Potency [8] | Potency [9]

CN1CC[C@]23c4c5ccc(O)c4O[C@H]2[C@@H](O)CC[C@H]3[C@H]1C5
inactive: Potency [1] | Potency [2] | Potency [3] | Potency [4] | Potency [5] | Potency [6] | Potency [7] | Potency [8] | Potency [9]

COCc1cnc(C2=NC(C)(C(C)C)C(=O)N2)c(C(=O)O)c1 (stereo unspecified)
inactive: Potency [2] | Potency [3] | Potency [4] | Potency [5] | Potency [7] | Potency [8] | Potency [10] | Potency [9]

Nc1c(Br)cc(Br)c2c1C(=O)c1ccccc1C2=O
inactive: Potency [1] | Potency [2] | Potency [3] | Potency [4] | activity, negative = cytotoxicity [5] -2.6% [at 19 µM] | viability change, negative = cytotoxic [7] 1.64% [at 15.8 µM] | activation [8] 0.821% [at 15.8 µM] | activation [10] 1.05% [at 15.8 µM] | activity change, negative = cytotoxicity [9] 4.15% [at 15.8 µM]

c1ccc2c(c1)-c1cccc3cccc-2c13
inactive: Potency [1] | Potency [2] | Potency [4] | Potency [5] | Potency [6] | Potency [7] | Potency [8]
active: Potency [3] 49 µM

Cc1ncc(C[n+]2csc(CCO)c2C)c(N)n1
inactive: Potency [1] | Potency [2] | Potency [3] | Potency [4] | Potency [5] | Potency [6] | Potency [7] | Potency [8] | Potency [9]

O=C(O)C(O)C(O)C(=O)O (stereo unspecified)
inactive: Potency [1] | Potency [2] | Potency [3] | Potency [4] | Potency [5] | Potency [7] | Potency [8] | Potency [10] | Potency [9]

OCCSSCCO
inactive: Potency [1] | Potency [2] | Potency [3] | Potency [4] | Potency [5] | Potency [6] | Potency [7] | Potency [8] | Potency [9]

CCC1(CCC(C)C)C(=O)NC(=O)NC1=O
inactive: Potency [1] | Potency [2] | Potency [3] | Potency [4] | Potency [5] | Potency [7] | Potency [8] | Potency [10] | Potency [9]

NC(=O)CF
inactive: Potency [1] | Potency [2] | Potency [3] | Potency [4] | Potency [5] | Potency [6] | Potency [7] | Potency [8] | Potency [9]

C=C(C)C(=O)OCCCCOC(=O)C(=C)C
inactive: Potency [1] | Potency [2] | Potency [3] | Potency [4] | Potency [5] | Potency [6] | Potency [7] | Potency [8] | Potency [9]

Cc1ccc2c(C)cccc2c1
inactive: Potency [1] | Potency [2] | Potency [3] | Potency [4] | Potency [5] | Potency [7] | Potency [8] | Potency [10] | Potency [9]

c1ccc2c(c1)sc1ccccc12
inactive: Potency [2] | Potency [3] | Potency [4] | Potency [5] | Potency [7] | Potency [8] | Potency [10] | Potency [9]
inactive and 19 µM (active): Potency [1]

Oc1cccc(Cl)c1
inactive: Potency [2] | Potency [3] | Potency [4] | Potency [5] | Potency [7] | Potency [8] | Potency [9]

CN(C)c1ccc(N=O)cc1
inactive and 19.5 µM (active): Potency [1]
inactive: Potency [3]
active: Potency [2] 43.6 µM | Potency [4] 43.6 µM | Potency [5] 15.4 µM and 12.2 µM | Potency [6] 4.34 µM and 9.69 µM | Potency [7] 21.9 µM and 30.9 µM | Potency [9] 34.8 µM

c1ccc2sc(SNC3CCCCC3)nc2c1
inactive: Potency [1] | Potency [2] | Potency [3] | Potency [4] | Potency [5] | Potency [6] | Potency [7] | Potency [9]

O=C(Cc1ccccc1)OCCc1ccccc1
inactive: Potency [1] | Potency [2] | Potency [3] | Potency [4] | Potency [5] | Potency [6] | Potency [7] | Potency [8] | Potency [9]

FC(Cl)(Cl)C(F)(Cl)Cl
inactive: Potency [1] | Potency [2] | Potency [3] | Potency [4] | Potency [5] | Potency [7] | Potency [8] | Potency [10] | Potency [9]

CN[C@@H](C)[C@H](O)c1ccccc1
inactive: Potency [1] | Potency [2] | Potency [3] | Potency [4] | Potency [5] | Potency [7] | Potency [8] | Potency [9]

Clc1ccc2ccccc2c1
inactive: Potency [1] | Potency [2] | Potency [3] | Potency [4] | Potency [5] | Potency [6] | Potency [7] | Potency [8]

CC(C)(C)N(NC(=O)c1ccc(Cl)cc1)C(=O)c1ccccc1
inactive: Potency [1] | Potency [2] | Potency [3] | Potency [4] | Potency [5] | Potency [7] | Potency [8] | Potency [10] | Potency [9]

Nc1ccccc1C(=O)OCCc1ccccc1
inactive: Potency [1] | Potency [2] | Potency [3] | Potency [4] | Potency [5] | Potency [7] | Potency [8] | Potency [9]

CCC1(CC)C(=O)NC(=O)NC1=O
inactive: Potency [2] | Potency [3] | Potency [4] | Potency [5] | Potency [7] | Potency [8] | Potency [9]

CN(C)C(=O)Nc1cccc(OC(=O)NC(C)(C)C)c1
inactive: Potency [1] | Potency [2] | Potency [3] | Potency [4] | Potency [5] | Potency [7] | Potency [8] | Potency [10] | Potency [9]

CC(C)c1ccc(OP(=O)(Oc2ccc(C(C)C)cc2)Oc2ccc(C(C)C)cc2)cc1
active: Potency [2] 30.9 µM | Potency [4] 9.77 µM | Potency [9] 19.6 µM and 19.5 µM
inactive: Potency [3] | Potency [5] | Potency [7] | Potency [8]
